Test results published in PubChem BioAssay.
Calls of active or inactive are those of the source.

System: not listed separately
Assay: Plasmodium falciparum growth inhibition, primary screen, strain 3D7, DAPI fluorescence, 100 nL (AID 1184);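 further: parasites grown inside human red blood cells in medium with human serum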
Details: P. falciparum 3D7 growth, 3 d, higher = more signal

SMILES	z-score
CCCC[C@@H](O)C1=C(C)Cn2c(=O)n(-c3ccccc3)c(=O)n2[C@H]1CO	0.0686
C=CCN1C(=O)[C@]2(O[C@H](CCO)[C@@H]([Si](C)(C)c3ccc(OC)cc3)[C@@H]2C)c2cc(N3C(=O)c4ccccc4Oc4ccccc43)ccc21	-2.42
COC(=O)[C@@]1(Cc2ccc(F)cc2)[C@H]2c3cc(C(=O)N4CCCC4)n(C[C@H](O)CO)c3C[C@H]2CN1C(=O)c1ccccc1	-0.534
CN1C(=O)C2C(C1=O)C1C=C(CCCO)C2C(C2CC2)N1C (stereo unspecified)	0.119
C=CCOC(=O)[C@H]1[C@@H]2C(=O)O[C@@H](c3ccccc3)[C@@H](c3ccccc3)N2[C@@H](c2ccc(OCCOC(=O)[C@@H]3C[C@@H]4C(=O)N[C@@H](Cc5ccccc5)C(=O)N4[C@@H]3c3ccc(O)cc3)cc2)[C@]12C(=O)Nc1ccc(I)cc12	-1.39
[N-]=[N+]=Nc1ccccc1C[C@@]1(C(=O)NCC(O)CO)N=C(c2ccc(OCCCO)cc2)O[C@@H]1c1ccccc1N=[N+]=[N-] (stereo partly specified)	-2.15
COc1ccc(CCNC(=O)[C@@]2(C)c3ccccc3C(=O)N(Cc3ccc(OC(F)(F)F)cc3)[C@H]2c2ccc(CO)cc2)cc1	-1.21
CCOC(=O)C1=CC[C@@H](c2ccccc2)N(S(=O)(=O)c2ccc(C)cc2)[C@@H]1C#N	-0.465
[N-]=[N+]=NCc1ccccc1[C@H]1OC(c2ccc(OCCCO)cc2)=N[C@@]1(Cc1ccccc1N=[N+]=[N-])C(=O)N1CCOCC1	-2.27

Biological target: Homeobox protein Hox-A13 (Mus musculus) (UniProt Q62424)
Sequence (Q62424 whole entry, looked up): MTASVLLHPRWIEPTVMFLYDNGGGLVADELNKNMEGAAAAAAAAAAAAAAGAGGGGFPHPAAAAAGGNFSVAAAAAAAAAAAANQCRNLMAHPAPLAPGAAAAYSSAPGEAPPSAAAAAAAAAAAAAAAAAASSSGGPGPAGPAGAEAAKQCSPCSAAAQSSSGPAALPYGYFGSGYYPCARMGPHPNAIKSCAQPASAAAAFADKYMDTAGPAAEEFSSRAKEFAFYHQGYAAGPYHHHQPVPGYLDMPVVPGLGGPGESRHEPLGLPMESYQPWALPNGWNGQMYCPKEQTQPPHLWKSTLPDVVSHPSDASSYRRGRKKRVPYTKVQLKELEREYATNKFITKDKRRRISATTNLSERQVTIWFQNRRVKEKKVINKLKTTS
Assay: inhibitors of HoxA13-DNA binding, primary screen, biochemical, fluorescence polarization, labeled oligonucleotide (AID 1185)
Details: 15 min, higher = more signal, called active from +8 up or from −8 down

SMILES	z-score
COC(=O)[C@@]1(Cc2ccccc2)[C@H]2c3cc(C(=O)N(C)C)n(Cc4nc5ccccc5[nH]4)c3C[C@H]2CN1C(=O)c1ccccc1	-1.6 (inactive)
CC(C)C(=C=CC[C@H](O)c1cccc(OCCO)c1)C[C@H](O)c1ccccn1	-3.81 (inactive)
COc1ccc(CCNC(=O)[C@@H]2c3ccccc3C(=O)N(C(C)C)[C@H]2c2ccc(CO)cc2)cc1	-2.13 (inactive)
COCCOC(=O)N1C(=O)[C@@]2(c3cc(C#CCNC(N)=O)ccc31)[C@H](C(=O)Nc1nc3ccccc3s1)[C@H]1C(=O)O[C@H](c3ccccc3)[C@H](c3ccccc3)N1[C@@H]2c1ccc(O)cc1	-0.879 (inactive)
O=C(c1ccccc1)N1Cc2ccccc2C[C@@]2(N=C(c3ccc(OCCCO)cc3)O[C@H]2c2ccccc2)C1=O	-2.43 (inactive)
CC(=O)NCCCC[C@@H]1NC(=O)[C@H]2C[C@@H](C(=O)NCCCCCN)[C@@H](c3ccc(O)cc3)N2C1=O	-2.29 (inactive)
COc1ccc(NN2C(C(O)c3ccc(F)cc3)C=CC3C(=O)N(C4CCCCC4)C(=O)C32)cc1 (stereo unspecified)	-4.3 (inactive)
C=C(COC)C(=O)CC[C@@H](OC(=O)c1ccccc1-c1ccccc1C(=O)O)c1ccccc1OCCO	-5.71 (inactive)
COc1ccc(C(O)C2C=CC3C(=O)N(C)C(=O)C3N2Nc2ccccc2)cc1 (stereo unspecified)	-3.64 (inactive)
C=CCOC(=O)[C@H]1[C@@H]2C(=O)O[C@@H](c3ccccc3)[C@@H](c3ccccc3)N2[C@@H](c2ccc(OCCOC(=O)[C@H]3C[C@H]4C(=O)NCC(=O)N4[C@H]3c3ccc(O)cc3)cc2)[C@]12C(=O)Nc1ccccc12	-0.844 (inactive)
CN1C2C=C(c3ccc(CO)cc3)C(C3C(=O)N(C(N)=O)C(=O)C32)C1C1CC1 (stereo unspecified)	-6.63 (inactive)
C=CCNC(=O)[C@H]1[C@@H]2C(=O)O[C@@H](c3ccccc3)[C@@H](c3ccccc3)N2[C@@H](c2ccc(OCCO)cc2)[C@]12C(=O)Nc1ccc(C#Cc3ccc(OC)cc3)cc12	-0.279 (inactive)
O=C(N1CCOCC1)[C@]1(CCS(=O)(=O)c2ccccc2)N=C(c2ccc(OCCCO)cc2)O[C@@H]1c1ccccc1	-4.54 (inactive)
Cc1c(NC(=O)/C(C#N)=C/C=C/c2ccc([N+](=O)[O-])cc2)c(=O)n(-c2ccccc2)n1C	-4.12 (inactive)
COC(=O)C(CC#Cc1ccc2c(c1)[C@]1(C(=O)N2)[C@H](c2ccccc2OCCO)N2[C@H](c3ccccc3)[C@H](c3ccccc3)OC(=O)[C@H]2[C@@H]1C(=O)N1CCN(c2ncccn2)CC1)C(=O)OC	-1.41 (inactive)
C[C@]1(C(=O)NC2CC2)c2ccccc2C(=O)N(Cc2cc(F)cc(C(F)(F)F)c2)[C@H]1c1ccc(CO)cc1	-3.51 (inactive)
[N-]=[N+]=NCc1ccccc1C[C@@]1(C(N)=O)N=C(c2ccc(OCCCO)cc2)O[C@@H]1c1ccccc1N=[N+]=[N-]	-4.99 (inactive)
